From PubChem BioAssay (Tox21) come the findings set out here.

Values without a mark were called inactive. Inconclusive results are not listed. Calls of active or inactive are those of the source. Unless noted, calls follow the shape of the dose curve; as a rule, active = well fitted curve in the direction sought with a large enough effect in the repeat runs; inconclusive = weak or mixed curves; inactive = no such curve, though single readings can be large; an effect the other way counts as inactive or inconclusive.

Experiment [1] can be described thus: qHTS assay to identify small molecule antagonists of the estrogen receptor alpha (ER-alpha) signaling pathway using the BG1 cell line in the presence of 0.1 nM 17-beta-estradiol - cell viability counter screen (AID 1259241). Also: nearly all actives have a fitted effect of over 40% in size. In outline:
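The cell line endogenously expresses full-length ER-alpha and carries four EREs driving luciferase. Cells are cultured 5 days hormone-free, treated 22 hr with compounds and 0.1 nM estradiol, then viability is read by fluorescence.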

Experiment [2] is described as follows: qHTS assay to identify small molecule antagonists of the androgen receptor (AR) signaling pathway using the MDA cell line in the presence of 0.5 nM R1881 - cell viability counter screen (AID 1259242). Also: nearly all actives have a fitted effect of over 45% in size. In outline: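 Cells seeded at 3,000/well and allowed 5 hr at 37C, 0% CO2 before compound transfer and R1881 (0.5 nM final) addition; 16 hr later, live-cell protease fluorescence indicated cytotoxicity.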

A short description of experiment [3]: qHTS assay to identify small molecule phospholipidosis (PLD) inducers (AID 1259344; active = well fitted curve in the direction sought with a large enough effect; an effect the other way counts as inactive or inconclusive). In outline:
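Read-out is LipidTOX Red fluorescence (ex 595/em 615) imaged in HepG2 cells after 24 h compound exposure at 37 C, with Hoechst nuclear counterstain (ex 352/em 461) allowing per-cell normalisation.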

Experiment [4] is described as follows: qHTS assay to identify small molecule HDAC inhibitors (AID 1259364).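 Also: wild-type HCT-116 cells with endogenous class I/II HDAC activity; top concentration of the series differs between compounds; nearly all actives have a fitted effect of over 45% in size.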 In outline:
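HCT-116 wt cells, 1,500/well, overnight attach. Compounds (DMSO) 2 h, 37 °C. HDAC-Glo I/II, 30 min RT. Luminescence.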

Experiment [5] in a line: qHTS assay to identify small molecule HDAC inhibitors - cell viability counter screen (AID 1259365). Also: series mostly up to about 92 µM; nearly all actives have a fitted effect of over 50% in size. Put shortly: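 Viability readout: CellTiter-Glo luminescence. Wild-type HCT-116 cells, 2hr compound treatment following overnight attachment at 37 C.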
Experiment [6] in a line: qHTS assay to identify small molecule agonists of the sonic hedgehog signaling (Shh) pathway - cell viability counter screen (AID 1259366). Also: nearly all actives have a fitted effect of over 50% in size. In outline:
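Viability measured fluorometrically (CellTiter-Fluor, 1hr, 37C) in 3T3 Gli1-Luc reporter cells after 23hr compound exposure within a 24hr incubation at 37C/5% CO2.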

A short description of experiment [7]: qHTS assay to identify small molecule antagonists of the sonic hedgehog signaling (Shh) pathway - cell viability counter screen (AID 1259367). Also: nearly all actives have a fitted effect of over 55% in size. Put shortly: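 Fluorescence read-out (CellTiter-Fluor, 1 hr at 37C) taken after 23 hr compound treatment of 3T3 Gli1-Luc cells stimulated with conditioned medium. Cells were seeded at 2,000 per well and pre-incubated 4 hr.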

The nature of experiment [8]: qHTS assay to identify small molecule agonists of the sonic hedgehog signaling (Shh) pathway (AID 1259368; calls by dose curve;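 also: NIH/3T3-derived 3T3Gli1-Luc cells carrying a stable Gli1-driven firefly luciferase reporter; series mostly up to about 92 µM; nearly all actives have a fitted effect of over 15% in size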). Put shortly:
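Following a 24 hr incubation with DMSO-dissolved compounds at 37 C, 5% CO2, Gli1-Luc NIH/3T3-derived cells received luciferase reagent for 30 min at room temperature prior to luminescence measurement.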

A short description of experiment [9]: qHTS assay to identify small molecule antagonists of the sonic hedgehog signaling (Shh) pathway (AID 1259369; calls by dose curve; also: nearly all actives have a fitted effect of over 45% in size; also: potency is read from the fitted curve at half-maximal effect). In outline: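 Read-out is luminescence from a firefly luciferase gene controlled by the Gli1 response element, in 3T3Gli1-Luc cells pre-incubated 4hr then exposed to compounds and conditioned medium for 24hr.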
Experiment [10] in a line: qHTS assay to identify small molecule agonists of the androgen receptor (AR) signaling pathway in the presence of an antagonist - cell viability counter screen (AID 1259379).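 Also: MDA-kb2 human breast cancer cells carrying an MMTV luciferase reporter; series mostly up to about 92 µM; nearly all actives have a fitted effect of over 25% in size.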 Put shortly: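 Each compound was tested at 15 concentrations on MDA-kb2 cells in the presence of 3.0uM nilutamide. Viability was measured by CellTiter-Fluor fluorescence after a 16 hr incubation at 37C in a CO2-free atmosphere.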

A short description of experiment [11]: qHTS assay to identify small molecule agonists of the estrogen receptor beta (ER-beta) signaling pathway - cell viability counter screen (AID 1259380). Also: nearly all actives have a fitted effect of over 30% in size. Also: potency is read from the fitted curve at half-maximal effect. Put shortly:
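Compounds dissolved in DMSO were pin-transferred onto ER-beta-UAS-bla HEK293T cells that had settled 6 hr, and exposure ran 16 hr at 37C. Following the reporter read, CellTiter-Glo luminescence after 30 min at room temperature indicated cytotoxicity.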

A short description of experiment [12]: qHTS assay to identify small molecule antagonists of the estrogen receptor beta (ER-beta) signaling pathway - cell viability counter screen (AID 1259382). Also: nearly all actives have a fitted effect of over 55% in size. Also: potency is read from the fitted curve at half-maximal effect. In outline: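 CellTiter-Glo ATP luminescence measured after the LiveBLAzer read in the same wells; ER-beta-UAS-bla HEK293T cells, 16 hr compound treatment with 1nM 17-beta-estradiol agonist at 37C, 5% CO2.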

Experiment [13] is described as follows: qHTS assay to identify small molecule agonists or antagonists of the thyroid stimulating hormone receptor (TSHR) signaling pathway - wild type cell line counter screen (AID 1259384; calls by dose curve). Put shortly: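 Wild-type Hek293 cells, 800/well, 18 h at 37C, then compound with Ro20-1724 for 30 min RT. cAMP by HTRF (cAMP-d2/anti-cAMP cryptate), 1 h RT, fluorescence read. 15 concentrations, triplicates.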

For experiment [14], the target named is Thyrotropin receptor (Homo sapiens) (UniProt P16473). As to the kind of experiment: qHTS assay to identify small molecule antagonists of the thyroid stimulating hormone receptor (TSHR) signaling pathway (AID 1259385; calls by dose curve; also: nearly all actives have a fitted effect of over 20% in size). In outline: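 TSHR-HEK293 cells (800/well) plated 18 h, then compounds with Ro20-1724 and TSH at 1.5 ng/mL final, 30 min at room temperature. cAMP quantified by HTRF (cAMP-d2/anti-cAMP-cryptate, 1 h); 15 concentrations in triplicate.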
Sequence of Thyrotropin receptor (Homo sapiens) (P16473 whole entry, looked up): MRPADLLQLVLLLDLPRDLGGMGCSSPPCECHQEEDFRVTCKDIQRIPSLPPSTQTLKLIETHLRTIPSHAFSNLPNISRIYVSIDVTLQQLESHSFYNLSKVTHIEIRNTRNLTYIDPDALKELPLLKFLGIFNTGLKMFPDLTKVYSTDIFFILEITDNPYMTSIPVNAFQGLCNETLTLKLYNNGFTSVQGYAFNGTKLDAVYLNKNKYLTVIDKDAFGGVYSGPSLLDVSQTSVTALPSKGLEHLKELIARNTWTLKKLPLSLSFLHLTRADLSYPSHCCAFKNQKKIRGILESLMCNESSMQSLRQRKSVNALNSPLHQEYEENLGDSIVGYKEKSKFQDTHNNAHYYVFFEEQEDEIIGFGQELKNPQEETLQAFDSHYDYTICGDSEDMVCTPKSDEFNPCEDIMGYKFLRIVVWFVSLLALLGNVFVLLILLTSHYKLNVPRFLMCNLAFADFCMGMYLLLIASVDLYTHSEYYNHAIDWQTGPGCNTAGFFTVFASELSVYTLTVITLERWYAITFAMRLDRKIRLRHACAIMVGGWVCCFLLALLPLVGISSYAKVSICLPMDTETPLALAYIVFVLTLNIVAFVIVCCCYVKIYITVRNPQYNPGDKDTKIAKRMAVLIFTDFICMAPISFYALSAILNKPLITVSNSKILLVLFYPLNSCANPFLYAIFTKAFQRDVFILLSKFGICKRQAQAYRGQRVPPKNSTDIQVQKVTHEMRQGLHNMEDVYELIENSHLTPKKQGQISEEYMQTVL

In experiment [15] the target is Estrogen receptor beta (Homo sapiens) (UniProt Q92731). As to the kind of experiment: qHTS assay to identify small molecule agonists of the estrogen receptor beta (ER-beta) signaling pathway (AID 1259377; active = well fitted activation curve with a large enough effect in the signal ratio in the repeat runs, not every such curve was filed as active; the % refers to the signal ratio). In outline: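 A UAS-controlled beta-lactamase reporter in ER-beta-UAS-bla HEK293T cells reports receptor activation. Compounds act for 16 hr at 37C in 2% charcoal-stripped serum, and a FRET substrate is read by fluorescence after 2 hours.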
Sequence of Estrogen receptor beta (Homo sapiens) (Q92731 whole entry, looked up): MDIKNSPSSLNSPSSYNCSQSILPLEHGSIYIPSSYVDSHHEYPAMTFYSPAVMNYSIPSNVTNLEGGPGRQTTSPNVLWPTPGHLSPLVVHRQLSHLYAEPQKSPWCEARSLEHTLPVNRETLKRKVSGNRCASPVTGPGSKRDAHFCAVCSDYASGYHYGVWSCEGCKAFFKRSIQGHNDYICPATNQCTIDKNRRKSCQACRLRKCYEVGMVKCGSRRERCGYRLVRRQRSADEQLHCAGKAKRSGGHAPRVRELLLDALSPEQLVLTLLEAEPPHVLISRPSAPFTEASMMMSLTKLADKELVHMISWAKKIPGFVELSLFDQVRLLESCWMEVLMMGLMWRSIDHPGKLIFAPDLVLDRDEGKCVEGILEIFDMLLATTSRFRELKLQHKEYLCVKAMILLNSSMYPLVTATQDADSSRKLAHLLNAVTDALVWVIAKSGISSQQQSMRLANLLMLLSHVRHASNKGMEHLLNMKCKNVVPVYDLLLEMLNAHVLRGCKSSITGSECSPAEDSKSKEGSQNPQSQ

Experiment [16] shares this target. Briefly: qHTS assay to identify small molecule antagonists of the estrogen receptor beta (ER-beta) signaling pathway (AID 1259378; active = well fitted inhibition curve with a large enough effect in the signal ratio in the repeat runs, not every such curve was filed as active; the % refers to the signal ratio; also: potency is read from the fitted curve at half-maximal effect). In outline:
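ER-beta-UAS-bla HEK293T cells in 2% charcoal-stripped FBS medium treated with compound plus 1nM final 17-beta-estradiol for 16 hr at 37C. Beta-lactamase reporter read by FRET substrate fluorescence after 2 hours at room temperature.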

The target in experiment [17] is Estrogen receptor (Homo sapiens) (UniProt P03372). Briefly: qHTS assay to identify small molecule agonists of the estrogen receptor alpha (ER-alpha) signaling pathway in the presence of an antagonist (AID 1259383; calls by dose curve; also: top concentration of the series differs between compounds; nearly all actives have a fitted effect of over 15% in size). Put shortly: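 Luminescent ERE-luciferase reporter, VM7Luc4E2 cells (endogenous ER-alpha); 10.0nM ICI-182,780 final; 15-point compound titration; 22hr at 37C; ONE-Glo, 30min RT.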
Sequence of Estrogen receptor (Homo sapiens) (P03372 whole entry, looked up): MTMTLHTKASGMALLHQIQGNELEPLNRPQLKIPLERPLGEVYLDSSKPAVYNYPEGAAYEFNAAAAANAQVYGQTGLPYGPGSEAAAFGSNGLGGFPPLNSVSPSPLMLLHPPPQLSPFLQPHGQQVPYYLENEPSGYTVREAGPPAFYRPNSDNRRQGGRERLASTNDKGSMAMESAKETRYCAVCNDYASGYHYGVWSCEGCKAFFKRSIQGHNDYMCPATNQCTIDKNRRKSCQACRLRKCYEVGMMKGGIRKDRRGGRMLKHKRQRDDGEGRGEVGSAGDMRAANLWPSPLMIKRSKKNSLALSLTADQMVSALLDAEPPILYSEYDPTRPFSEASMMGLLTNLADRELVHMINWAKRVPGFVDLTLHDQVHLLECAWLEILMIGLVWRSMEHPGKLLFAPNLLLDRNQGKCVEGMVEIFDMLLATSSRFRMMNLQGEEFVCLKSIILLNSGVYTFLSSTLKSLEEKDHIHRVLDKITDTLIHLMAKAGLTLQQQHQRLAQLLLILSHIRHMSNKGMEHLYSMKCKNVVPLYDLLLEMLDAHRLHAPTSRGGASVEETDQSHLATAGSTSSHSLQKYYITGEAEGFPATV

Experiment [18] has the same target. Briefly: qHTS assay to identify small molecule antagonists of the estrogen receptor alpha (ER-alpha) signaling pathway using the BG1 cell line in the presence of 0.1 nM 17-beta-estradiol (AID 1259244). Also: nearly all actives have a fitted effect of over 50% in size. In outline:
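Luciferase signal from VM7Luc4E2 ERE-reporter cells, co-dosed with test compound and 0.1 nM final 17beta-estradiol for 22 h, read with ONE-Glo.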

On to `O=C(NCCO[N+](=O)[O-])c1cccnc1`, for which the Potency entry in experiment [1], in experiment [2], in experiment [3], in experiment [4], in [5] and in experiment [6] was “inactive” each time. Moreover, the Potency result in experiment [7], in [9], in [10], in experiment [11], in experiment [12] and in experiment [13] was “inactive” each time. In addition, the Potency result in experiment [14] was “inactive”. The call in experiment [8] was inactive.
For the compound `CC(C)(O)c1ccc(CNC(=O)c2cccnc2Oc2ccc(F)cc2)cc1`, the Potency entry in [1], in [2], in [4], in experiment [5], in [6] and in experiment [7] was “inactive” each time. Also, the Potency entry in [15], in [16], in experiment [11], in [12] and in experiment [13] was “inactive” in each case. In addition, in experiment [8], the call was inactive. The Potency in experiment [9] was 0.273 µM (active).
As for `Clc1ccc(Cn2c(CN3CCCC3)nc3ccccc32)cc1`, the Potency entry in experiment [1], in experiment [2], in [3], in experiment [4], in [6] and in experiment [7] was “inactive” throughout. Besides, the Potency entry in [15], in experiment [10] and in [13] was “inactive” throughout. Further, the compound was classed as inactive in [8]. Besides, in experiment [16], the Potency was 11.9 µM (active).
As for `CCn1cc(C(=O)O)c(=O)c2cnc(N3CCNCC3)nc21`, the Potency result in experiment [1], in experiment [2], in experiment [3], in [5], in experiment [6] and in experiment [7] was “inactive” each time. For the same compound, the Potency result in experiment [9], in [15], in [16], in experiment [10], in experiment [11] and in experiment [12] was “inactive” throughout. Moreover, the call in [8] was inactive.
Consider `Nc1ccc(S(=O)(=O)Nc2ccccc2)cc1`, for which the Potency result in experiment [1], in experiment [2], in experiment [3], in experiment [4], in [5] and in experiment [6] was “inactive” throughout. The Potency entry in experiment [7], in experiment [10], in [11], in experiment [12], in [13] and in [14] was “inactive” in each case. In [8], the call was inactive.
With `Nc1ncn([C@H]2C[C@H](O)[C@@H](CO)O2)c(=O)n1`, the Potency entry in [1], in experiment [2], in experiment [3], in experiment [4], in experiment [5] and in experiment [6] was “inactive” in each case. In addition, the Potency entry in experiment [7], in experiment [9], in experiment [15], in experiment [11] and in experiment [12] was “inactive” each time. The outcome in experiment [8] was inactive.
Turning to `CC[N+](C)(CC)CCOC(=O)C(O)(c1ccccc1)C1CCCCC1` (stereo not given), the Potency entry in experiment [1], in experiment [2], in experiment [3], in experiment [4], in experiment [5] and in [7] was “inactive” throughout. In addition, the Potency entry in experiment [9], in [10], in experiment [11], in [12], in experiment [17] and in experiment [13] was “inactive” in each case. Moreover, the compound was called inactive in experiment [8].
In the case of `CCCCCCCCCCCCCCOS(=O)(=O)O`, the Potency entry in [1], in [2], in experiment [18], in [5], in experiment [6] and in experiment [7] was “inactive” throughout. For the same compound, the Potency result in experiment [9], in [15], in [10], in [17] and in experiment [13] was “inactive” in each case. Also, the compound was classed as inactive in experiment [8]. The figures for the Potency in experiment [11] and in experiment [12] were 30.6 µM (active) and 61.1 µM (active), respectively.
Consider `CC(C)=CCC/C(C)=C/CC/C(C)=C/CO`, for which the Potency result in experiment [1], in experiment [2], in experiment [4], in experiment [5], in [6] and in experiment [7] was “inactive” in each case. Besides, the Potency result in experiment [15], in experiment [10], in experiment [12], in [13] and in experiment [14] was “inactive” throughout. The compound was called inactive in experiment [8]. For the same compound, the Potency in experiment [9] is 43.3 µM (active).
With `CCN(CC)CCOC(=O)C(Cc1cccc2ccccc12)CC1CCCO1` (stereo not given), the Potency entry in [1], in experiment [2], in [3], in [4], in experiment [5] and in experiment [6] was “inactive” throughout. In addition, the Potency entry in experiment [7], in experiment [9], in experiment [10], in experiment [12] and in experiment [13] was “inactive” each time. The compound was called inactive in experiment [8].
For `CC(=O)c1ccc2c(c1)N(CCCN(C)C)c1ccccc1S2`, the Potency result in experiment [1], in experiment [2], in experiment [18], in experiment [5], in experiment [9] and in experiment [15] was “inactive” in each case. For the same compound, the Potency entry in [17], in experiment [13] and in [14] was “inactive” each time. The call in experiment [8] was inactive.
Turning to `C=CCOC(=O)CCC1CCCCC1`, the Potency entry in experiment [1], in experiment [2], in experiment [4], in [5], in experiment [6] and in experiment [7] was “inactive” throughout. Also, the Potency result in [9], in experiment [15], in experiment [16], in experiment [10], in [11] and in experiment [12] was “inactive” in each case. Moreover, the Potency entry in experiment [13] and in experiment [14] was “inactive” in each case. Moreover, in experiment [8], the compound was called inactive.
In the case of `CCCCNc1ccc(C(=O)OCCOCCOCCOCCOCCOCCOCCOCCOCCOC)cc1`, the Potency entry in [1], in experiment [2], in experiment [3], in experiment [4], in [6] and in experiment [15] was “inactive” each time. Further, the Potency entry in experiment [16], in [10], in [12], in [17], in [13] and in [14] was “inactive” throughout. Also, the result in [8] was inactive.
On to `CCCCO`, for which the Potency result in experiment [1], in experiment [2], in [3], in experiment [4], in [5] and in experiment [6] was “inactive” each time. Further, the Potency result in experiment [7], in experiment [9], in experiment [15], in experiment [16], in experiment [10] and in experiment [11] was “inactive” throughout. Further, the Potency entry in experiment [12] and in experiment [14] was “inactive” in each case. Moreover, in experiment [8], the call was inactive.
Regarding `O=S(=O)(Oc1ccc(Cl)cc1)c1ccccc1`, the Potency entry in experiment [1], in experiment [2], in experiment [18], in experiment [5], in [7] and in experiment [9] was “inactive” throughout. The Potency entry in [15], in [16], in experiment [10], in experiment [11], in [12] and in [17] was “inactive” each time. For the same compound, the Potency result in experiment [13] is “inactive”. Also, in experiment [8], the compound was called inactive.
